From PubChem
PLC-beta3 inh = PLC-beta3 (human) inhibition, primary screen. Q01970. Purified PLC-beta3, fluorogenic substrate, fluorescence. inhibition, % at 12.2 µM. 0.18% of 370,000 active; in the data active = inhibition above about 11%
ADAM10 inh = ADAM10 inhibition, QFRET primary screen; 0.62% of 370,000 active; AID 720582; recombinant ADAM10, EDANS/DABCYL FRET peptide cleavage, 3 h; O14672; inhibition, % at 7 µM;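 active = inhibition above a per-campaign cutoff equal to the mean of compounds falling between control-based bounds plus 3 SD, cut at about 20% in these data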
PLC-gamma1 inh = blocks human PLC-gamma1 enzyme activity; P19174; purified PLC-gamma1, fluorogenic substrate, fluorescence; inhibition, % at 12.2 µM; 0.84% of 370,000 active; AID 720700; in the data active = inhibition above about 9.5%
KLK7 zymogen act = proKLK7 (human) activation, primary screen; P49862; purified proKLK7, EDANS-DABCYL substrate fluorescence; 100% is mature enzyme control, 0% vehicle; activation, % at 7 µM; 0.9% of 370,000 active;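 active = activation above the mean of all tested compounds plus 3 SD, computed per campaign excluding outliers beyond control limits, cut at about 13% in these data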
Target sequence (P49862 whole entry, looked up): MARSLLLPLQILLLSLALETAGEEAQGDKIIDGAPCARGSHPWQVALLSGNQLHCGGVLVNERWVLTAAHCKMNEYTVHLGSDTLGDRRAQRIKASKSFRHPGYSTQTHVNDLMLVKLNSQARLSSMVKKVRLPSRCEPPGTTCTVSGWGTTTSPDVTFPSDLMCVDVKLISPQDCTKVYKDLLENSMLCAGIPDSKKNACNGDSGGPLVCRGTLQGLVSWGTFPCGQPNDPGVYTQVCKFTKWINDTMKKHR
ADAM17 inh = inhibits human ADAM17. P78536. recombinant ADAM17, EDANS/DABCYL FRET peptide cleavage. inhibition, % at 6.95 µM. 0.83% of 370,000 active. AID 720648;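 active = inhibition above the mean of compounds lying between control limits plus 3 SD, set per campaign, cut at about 8.5% in these data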
KLK7 act conf = confirmation of human kallikrein-7 zymogen activators; purified proKLK7, EDANS-DABCYL substrate fluorescence; scaled: vehicle 0, mature enzyme 100; 68% of 3,200 active; AID 686949; activation, % at 7 µM; shares compounds with KLK7 zymogen act;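 active = activation, as change over the incubation, above the mean of all tested compounds plus 3 SD, cut at about 13% in these data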
EDANS-DABCYL int = fluorescence interference counter-screen for KLK7 activators. EDANS-DABCYL substrate fluorescence interference, no enzyme, 4 h; solvent 0%, active enzyme control 100%. activation, % at 7 µM. 80% of 3,200 active. shares compounds with KLK7 zymogen act. AID 686952;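 active = activation above the all-compound mean plus 3 SD, ignoring values outside control-based bounds, cut at about 4.8% in these data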;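 note: value is the 4 h activation minus the activation read at time zero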
EDANS interf = EDANS fluorescence interference in dose response, no enzyme. shares compounds with KLK7 zymogen act. EDANS-DABCYL peptide fluorescence interference. EC50, µM. 20% of 250 active. AID 720493;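 active = compounds that raise the fluorescence signal in this interference counterscreen, with EC50 at or below 10 µM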;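 note: intact quenched peptide substrate alone read at 355 nm excitation and 520 nm emission; signal is fluorescence gain from T0 to T4 after four hours at room temperature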
A number is an active result; i = inactive; nt = no result given; ! = repeats disagree. A selection: hits, their analogues and other compounds. The true share with any hit is near 2.9%.

SMILES	PLC-beta3 inh	ADAM10 inh	PLC-gamma1 inh	KLK7 zymogen act	ADAM17 inh	KLK7 act conf	EDANS-DABCYL int	others
CCCN(CC1CC1)C(=O)COC(=O)c1ccc(CNS(=O)(=O)c2ccc(F)c(Cl)c2)cc1	i	i	i	i	i	nt	nt
O=[N+]([O-])c1ccc2nc(COCc3nc4ccccc4[nH]3)[nH]c2c1	i	i	i	nt	i	nt	nt
COc1cc2cnc(-c3ccccc3)c(C(=O)c3ccc(F)cc3)c2cc1OC	i	i	i	i	i	nt	nt
Cn1c2ccsc2c2ncn(Cc3ccccc3F)c(=O)c21	i	i	i	65.4	i	65.0	62.3
N#CCCN(C(=O)COC(=O)CCNS(=O)(=O)c1ccccc1)c1ccccc1	i	i	i	i	i	nt	nt
CCC(C)NC(=O)c1cc2c(=O)n3ccccc3nc2s1 (stereo not drawn)	i	i	i	66.1	i	60.7	69.8
CCN(CC)CC(=O)c1c[nH]c2ccccc12	i	i	i	i	i	nt	nt
CN(C)C(=O)NCCCC#Cc1ccccc1	i	i	i	i	i	nt	nt
COc1ccc(C2=CC(=O)CC(C)(C)C2=O)cc1	i	i	i	i	i	nt	nt
COc1cc2c3nnc(-c4ccccc4)c-3cn(Cc3ccc(F)cc3)c2cc1OC	i	i	i	27.8	i	i	i
Cc1cc2ncc(C(=O)Nc3ccsc3C(=O)O)c(C)n2n1	i	i	i	i	i	nt	nt
CCOc1ccc(/C(O)=C2/C(=O)C(=O)N(c3ccccn3)C2c2ccc(F)cc2)c(C)c1 (stereo not drawn)	i	i	i	14.3	i	18.5	19.6
COc1ccc(CN2CCC(C(N)=O)CC2)cc1OCc1ccccc1	i	i	i	i	i	nt	nt
Cc1ccc(O)c(C(=O)C=Cc2ccccc2)c1	i	i	i	13.3	i	34.1	34.4
CC(OC(=O)c1ccc(S(=O)(=O)NCc2ccco2)cc1)C(=O)Nc1ncc(Cl)cc1Cl (stereo not drawn)	i	i	i	i	i	nt	nt
CCOC(=O)c1cc(-c2cccs2)nc2onc(C)c12	i	i	i	18.2	i	i	i
COC(=O)Cc1nnn2c1[C@H](C)[C@H](c1cccc(OC)c1OC)OCC2	i	i	i	i	i	nt	nt
COc1ccc(-c2cn3cc(C)ccc3n2)cc1F	i	i	i	i	i	nt	nt
CN(C)CCCNC(=O)C[C@H]1C[C@H](C(=O)N2CCCCC2)[C@@]2(C)c3[nH]c4cc(-c5ccco5)ccc4c3CCN2C1=O	i	i	i	97.1	i	86.3	108.5
COc1cccc(CNC(=S)Nc2ccc3c(c2)c(=O)n(C)n3Cc2csc(C)n2)c1	i	i	i	15	i	i	i
CCOC(=O)c1ccc(N2C(=O)c3n[nH]c(C)c3C2c2cccnc2)cc1 (stereo not drawn)	i	i	i	i	i	nt	nt
CC1(C)CC(=O)c2cc(OCC(=O)NCCCN3CCN(c4ccc(F)cc4)CC3)ccc2O1	i	i	i	17	i	i	i
Cc1cc2occ(CC(=O)NCc3cccs3)c2cc1C(C)C	i	i	i	i	i	nt	nt
CC(C)C(=O)Nc1sc2c(c1-c1nc3ccccc3[nH]1)CCCC2	i	i	i	496.3	i	i	4.7
Cc1cc(O)ccc1NS(=O)(=O)c1ccc2c3c(cccc13)C(=O)N2	i	i	i	81	i	86	98
SMILES	PLC-beta3 inh	ADAM10 inh	PLC-gamma1 inh	KLK7 zymogen act	ADAM17 inh	KLK7 act conf	EDANS-DABCYL int	others
COC(=O)C1=C(C)N(Cc2ccccc2C(F)(F)F)C(=NCc2ccc3c(c2)OCO3)NC1c1ccc(Cl)cc1 (stereo not drawn)	i	i	i	i	i	nt	nt
COc1ccc(-n2nc(C(=O)NCC(=O)Nc3cc(OC)c(OC)c(OC)c3)c3ccccc3c2=O)cc1OC	i	i	i	42.4	i	65.6	66.2
O=C(Nc1ccccc1Cl)C1CCCN(S(=O)(=O)c2ccc(-n3cnnn3)cc2)C1 (stereo not drawn)	i	i	i	i	i	nt	nt
COc1ccc(Cn2ccnc2)cc1[N+](=O)[O-]	i	i	i	i	i	nt	nt
CN(C)/C=N/c1nc2nccc(-c3cccs3)n2n1	i	i	i	85	i	67	79
CCCCn1c(SCC(=O)NC2CC2)nc2cc(C(=O)OC)ccc2c1=O	i	i	i	i	i	nt	nt
COc1ccc(C2Nc3ccccc3C(=O)N2NS(=O)(=O)c2ccccc2)cc1 (stereo not drawn)	i	i	i	17	i	i	7.7
O=C(O)c1ccc(N2C(=O)c3cccnc3C2=O)cc1	i	i	i	i	i	nt	nt
COc1ccc(OCc2cc(C(=O)NC(C)Cc3cccnc3)no2)c(Cl)c1 (stereo not drawn)	i	i	i	i	i	nt	nt
COc1ccc(N2CC(C(=O)Nc3cc(C)on3)CC2=O)cc1 (stereo not drawn)	i	i	i	i	i	nt	nt
O=c1oc2c(CN3CCOCC3)c(O)ccc2c2c1CCC2	i	i	i	69.6	i	67.9	71.5
Cc1c(C)c2c(OCC(=O)NCC3CCC(C(=O)O)CC3)cc3c(c2oc1=O)CCC(C)(C)O3 (stereo not drawn)	i	i	i	i	i	nt	nt
CN1CCN(CCCNC(=O)c2ccc3c(c2)N(Cc2ccccc2)CCS3)CC1	i	i	i	15	i	i	i
CC(Oc1ccc2cc(-c3ccccc3)c(=O)oc2c1)C(=O)NCC1CCC(C(=O)O)CC1 (stereo not drawn)	i	i	i	64.5	i	65.2	77.4
O=C(NCc1ccccc1F)C1CCC(CNS(=O)(=O)c2cccc3cccnc23)CC1 (stereo not drawn)	i	i	i	i	i	nt	nt
O=C(COC(=O)/C=C/c1ccco1)Nc1ccccc1	i	i	i	i	i	nt	nt
Cc1cccc(CN2C(=O)N/C(=C/c3ccc(C)s3)C2=O)c1	i	i	i	i	i	nt	nt
O=C(Nc1ccccc1)c1ccccc1N=Cc1cccc(O)c1	i	i	i	32	i	15	17
O=C(NCc1ccc(Cl)c(Cl)c1)O[C@H]1CC[C@@]23CCCN2C(=O)CCC[C@H]3C1	i	i	i	nt	i	nt	nt
COc1cc2ccccc2cc1C(=O)OCC(=O)N1CCOCC1	i	i	i	15.4	i	22.4	18.7	EDANS interf=i
O=C(Oc1cc(=O)oc2ccccc12)c1ccco1	i	i	i	i	i	nt	nt
CCC1(O)C(=O)OCc2c1cc1n(c2=O)Cc2cc3c(N)cccc3nc2-1 (stereo not drawn)	i	i	i	23.5	i	64.3	66.7
